{"source": "PubChem BioAssay (Tox21)", "note": "Results filed as inconclusive are left out. The source made the active and inactive calls. Calls come from the whole dose curve. % is set by controls: 0 for no effect and ±100 for the full control effect; potency is the fitted concentration of half-maximal effect."}
{"assay": "qHTS assay to identify small molecule antagonists of the sonic hedgehog signaling (Shh) pathway (AID 1259369); note: nearly all actives have a fitted effect of over 45% in size", "conditions": "NIH/3T3 Gli1-Luc reporter, Shh antagonist, luminescence 24 h; series mostly up to 92.4 µM; activity change, negative = inhibition: at the top concentration", "source_text": "U.S. Tox21 Program National Center for Advancing Translational Sciences [NCATS] NIH Chemical Genomics Center [NCGC] U.S. Environmental Protection Agency [EPA] National Institutes of Environmental Health Sciences [NIEHS] National Toxicology Program [NTP] U.S. Food and Drug Administration [FDA] Tox21 Assay Overview: The sonic hedgehog (Shh) pathway is essential for normal embryonic development. Dysregulation of the Shh pathway can cause severe developmental defects in organs. Therefore chemicals that interfere with the pathway are potential developmental toxicants. A cell line designated 3T3Gli1-Luc (DMB/OARSA/CFSAN/FDA, Laurel, MD), a NIH/3T3 derived clone containing stably integrated Gli1-Luc reporter is used to detect chemical interference of the Shh pathway, by changes in the expression of the firefly Luc gene under the control of the Gli1 transcriptional response element. This cell line was used to screen Tox21 libraries for identifying and prioritizing the potential developmental toxicants that interfere Shh pathway. Conditioned medium-stimulated mode was used to screen for chemicals inhibiting Shh signaling.\nTox21 Assay Protocol Summary: 3T3 Gli1-Luc cells were dispensed at 2,000 per well in 5uL of culture medium into white solid bottom 1536-well plates (Greiner Bio-One, Monroe, NC) using a Multidrop Combi (Thermo Scientific, Waltham, MA) dispenser. The assay plates were incubated at 37 C and 5% CO2 for 4hr, and then 23nL of compounds dissolved in DMSO and positive control were transferred using a Pintool station (Wako, San Diego, CA). The compound transfer was followed by the addition of 1ul conditioned medium or assay buffer using two separate tips of Flying Reagent Dispenser (FRD, Aurora Discovery, San Diego, CA). The assay plates were incubated at 37C and 5% CO2 for 24hr. For luciferase read, 4uL of Amplite Luciferase reporter gene assay reagent (AAT Bioquest, Inc. Sunnyvale, CA) was added to each well of the assay plates using FRD and incubated at room temperature for 30min. The luminescence signal was measured using a ViewLux plate reader (Perkin Elmer, Shelton, CT)."}
{"compound": "CC(C)c1nc(CN(C)C(=O)N[C@H](C(=O)N[C@@H](Cc2ccccc2)C[C@H](O)[C@H](Cc2ccccc2)NC(=O)OCc2cncs2)C(C)C)cs1", "activity change, negative = inhibition": "-16% [at 42.5 µM] (inactive)"}
{"compound": "Cc1c(C)c2c(c(C)c1OC(=O)CCC(=O)OCCO)CC[C@@](C)(CCC[C@H](C)CCC[C@H](C)CCCC(C)C)O2", "activity change, negative = inhibition": "-18.2% [at 42.5 µM] (inactive)"}
{"compound": "Oc1cc2c(cc1O)[C@H]1c3ccc(O)c(O)c3OC[C@@]1(O)C2", "Potency": "17.4 µM (active)"}
{"compound": "CCCCN(CCN(CCCC)C(=O)N1CCOCC1)C(=O)N1CCOCC1", "Potency": "13.3 µM (active)"}
{"compound": "COc1ccccc1Oc1c(NS(=O)(=O)c2ccc(C(C)(C)C)cc2)nc(-c2ncccn2)nc1OCCO", "Potency": "15 µM (active)"}
{"compound": "CN(C)CCN1C(=O)c2ccccc2N(C)c2ccccc21", "activity change, negative = inhibition": "-11% [at 42.5 µM] (inactive)"}
{"compound": "CC(=O)N/N=C/c1ccc([N+](=O)[O-])o1", "Potency": "26.6 µM (active)"}
{"compound": "CCOC(=O)c1ccc(C#Cc2ccc3c(c2)C(C)(C)CCS3)nc1", "activity change, negative = inhibition": "-37.7% [at 42.5 µM] (inactive)"}
{"compound": "Nc1cccc2c1CN(C1CCC(=O)NC1=O)C2=O", "note": "(stereo not given)", "activity change, negative = inhibition": "1.76% [at 42.5 µM] (inactive)"}
{"compound": "Nc1ccc(N=Nc2ccccc2)c(N)c1", "activity change, negative = inhibition": "-19.8% (inactive)"}
{"compound": "CC(=O)c1ccc([N+](=O)[O-])cc1", "activity change, negative = inhibition": "19.7% (inactive)"}
{"compound": "COc1cc(N)c(Cl)cc1C(=O)NC1CCN(CCCOc2ccc(F)cc2)CC1OC", "note": "(stereo not given)", "Potency": "2.66 µM (active)"}
{"compound": "CCC1CO1", "note": "(stereo not given)", "activity change, negative = inhibition": "19.8% (inactive)"}
{"compound": "CC1=C(CC=O)C(C)(C)CCC1", "activity change, negative = inhibition": "-20.6% (inactive)"}
{"compound": "CN1C(=O)N(c2ccccc2Br)Cc2cnc(Nc3ccc4c(c3)OCC(CO)O4)nc21", "note": "(stereo not given)", "Potency": "6.86 µM (active)"}
{"compound": "O=C1Cc2cc(Cl)ccc2N1", "activity change, negative = inhibition": "-10.9% [at 42.5 µM] (inactive)"}
{"compound": "CN1C(=O)OC(C)(C)C1=O", "activity change, negative = inhibition": "32.9% (inactive)"}
{"compound": "c1ccc2c(c1)CCc1ccccc1N2", "Potency": "inactive"}
{"compound": "CCOC(=O)c1ccc(OCCN2C[C@H](O)[C@@H](O)[C@H](O)[C@H]2CO)cc1", "activity change, negative = inhibition": "11.8% [at 42.5 µM] (inactive)"}
{"compound": "O=C(/C=C/c1ccc(O)c(O)c1)O[C@@H]1C[C@@](OC(=O)/C=C/c2ccc(O)c(O)c2)(C(=O)O)C[C@@H](O)[C@@H]1O", "activity change, negative = inhibition": "11.9% [at 42.5 µM] (inactive)"}
{"compound": "C[C@]12CC[C@@H]3c4ccc(O)cc4CC[C@H]3[C@@H]1CC[C@@H]2OC(=O)CCC1CCCC1", "Potency": "13.3 µM (active)"}
{"compound": "O=C1c2ccccc2C(=O)C1(O)O", "Potency": "15.4 µM (active)"}
{"compound": "Clc1ccc(Nc2nnc(Cc3ccncc3)c3ccccc23)cc1", "Potency": "1.19 µM (active)"}
{"compound": "O=C(CCCN1CC=C(n2c(=O)[nH]c3ccccc32)CC1)c1ccc(F)cc1", "activity change, negative = inhibition": "-5.82% [at 42.5 µM] (inactive)"}
{"compound": "CCc1ccccc1", "activity change, negative = inhibition": "4.1% (inactive)"}
{"compound": "Cc1cc(O)c(C)c(C)c1O", "activity change, negative = inhibition": "13.4% [at 42.5 µM] (inactive)"}
{"compound": "CCOC(=O)[C@H](CCc1ccccc1)N[C@@H](C)C(=O)N(CC(=O)O)C1Cc2ccccc2C1", "activity change, negative = inhibition": "-1.74% [at 42.5 µM] (inactive)"}
{"compound": "CN1CC(=O)N2[C@H](c3ccc4c(c3)OCO4)c3[nH]c4ccccc4c3C[C@@H]2C1=O", "activity change, negative = inhibition": "21.4% [at 42.5 µM] (inactive)"}
{"compound": "Cc1cc(C)cc(N)c1", "activity change, negative = inhibition": "4.76% (inactive)"}
{"compound": "CCCCN1CCCC1C(=O)Nc1c(C)cc(C)cc1C", "note": "(stereo not given)", "activity change, negative = inhibition": "11.9% [at 42.5 µM] (inactive)"}
{"compound": "Cc1cccc(N(C)C(=S)Oc2ccc3c(c2)CCC3)c1", "activity change, negative = inhibition": "-30.7% [at 42.5 µM] (inactive)"}
{"compound": "CN1C(C(=O)Nc2ccccn2)=C(O)c2sccc2S1(=O)=O", "activity change, negative = inhibition": "9.87% [at 42.5 µM] (inactive)"}
{"compound": "C[C@H]1c2cccc(O)c2C(O)=C2C(=O)[C@]3(O)C(O)=C(C(N)=O)C(=O)[C@@H](N(C)C)[C@@H]3[C@@H](O)[C@@H]21", "activity change, negative = inhibition": "10.8% [at 42.5 µM] (inactive)"}
{"compound": "CC(O)c1ccccc1", "note": "(stereo not given)", "activity change, negative = inhibition": "0.265% (inactive)"}
{"compound": "CC1(C)[C@H](C(=O)O)N2C(=O)C[C@H]2S1(=O)=O", "activity change, negative = inhibition": "11.6% [at 42.5 µM] (inactive)"}
{"compound": "Cc1ccccc1S", "activity change, negative = inhibition": "-1.02% [at 42.5 µM] (inactive)"}
{"compound": "N#CCCN(CCO)CCO", "activity change, negative = inhibition": "0.0398% (inactive)"}
{"compound": "CCCC(=O)C(=O)O", "activity change, negative = inhibition": "0.698% (inactive)"}
{"compound": "CC(=O)OCC[N+](C)(C)C", "activity change, negative = inhibition": "13.5% [at 42.5 µM] (inactive)"}
{"compound": "OCCN1CCN(CCCN2c3ccccc3Sc3ccc(Cl)cc32)CC1", "Potency": "11.9 µM (active)"}
